# Screens as filed in PubChem BioAssay.
# TRHR PAM = TRH receptor (human) allosteric enhancement; TRHR cells, fluo-8 calcium fluorescence, EC20 TRH enhancement; AID 493056; enhancement, % at 2 µM; 360,000 tested, 0.66% active; in the data active = enhancement above about 30%; also: 0% is about no effect
# Target sequence (P34981 whole entry, looked up): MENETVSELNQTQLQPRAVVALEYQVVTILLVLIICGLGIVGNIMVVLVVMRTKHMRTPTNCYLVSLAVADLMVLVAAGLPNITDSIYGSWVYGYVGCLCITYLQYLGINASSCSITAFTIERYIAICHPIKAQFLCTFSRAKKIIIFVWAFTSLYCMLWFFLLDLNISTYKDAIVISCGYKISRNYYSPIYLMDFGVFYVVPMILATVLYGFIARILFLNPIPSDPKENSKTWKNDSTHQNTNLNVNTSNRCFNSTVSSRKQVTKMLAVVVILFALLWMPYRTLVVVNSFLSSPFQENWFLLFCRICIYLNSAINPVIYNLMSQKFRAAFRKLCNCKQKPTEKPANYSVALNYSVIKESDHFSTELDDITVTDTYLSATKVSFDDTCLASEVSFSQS
#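 Enhancer read-out: after compound pinning and an initial kinetic agonist-mode read, an EC20 of TRH (10 nM final) was injected and fluo-8 calcium signal (Ex 480/Em 530) followed at 1 s/cycle for 100 cycles in TRHR-expressing cells.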
# D1 PAM = potentiators of human D1 dopamine receptor; P21728; HEK293 TREx D1 cells, calcium flux, dopamine EC20 potentiation; potentiation, % at 10 µM; 360,000 tested, 0.036% active; AID 504651; in the data active = potentiation above about 30%; also: 0% is about no effect
# D1 antag = human D1 dopamine receptor antagonism | P21728 | HEK293 TREx D1 cells, calcium flux, dopamine EC80; hits give low values | activity change, negative = inhibition, % at 10 µM | 360,000 tested, 3.2% active | AID 504652; in the data active = activity change below about -30%; also: % is scaled to controls: 0 for no effect and ±100 for the full control effect
#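 Tetracycline-induced HEK293 T-REx cells with force-coupled D1 receptor were loaded with a no-wash calcium dye. Compound was added after a 10 s baseline and read kinetically for 180 s; EC80 dopamine was then added and calcium flux followed another 180 s.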
# D1 ag = agonists of human D1 dopamine receptor; AID 504660; activation, % at 2 µM; P21728; 360,000 tested, 1% active; HEK293 T-REx D1 cells, calcium flux, agonist mode; also: 0% is about no effect
#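 Agonism was scored from calcium flux recorded over 180 s (1 read/s) after pintool compound addition, following a 10-cycle baseline. Cells were inducible force-coupled HEK293 TREx D1, plated overnight at 30 C and loaded with no-wash calcium dye.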
# TRHR agonist = TRH receptor (human) agonism; P34981; TRHR cells, calcium flux fluo-8, FDSS agonist mode; activation, % at 2 µM; 360,000 tested, 0.18% active; AID 493084; also: 0% is about no effect
#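 Read-out: compound-evoked intracellular calcium rise in TRHR cells, fluo-8 dye, kinetic FDSS fluorescence at 1 s/cycle following a 10-cycle baseline. Cells cultured overnight before dye loading (30 min–1.5 h, RT).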
# Numbers without * were called inactive; x = no result given. In the library only some 4.6% were active in any assay of this set; here they are far more common. Rule as the data show it, unless noted: active = activation above about 30%; inactive = the rest.
SMILES,TRHR PAM,D1 PAM,D1 antag,D1 ag,TRHR agonist
Cc1c(CC(=O)NCCc2ccccc2F)c(=O)oc2c(C)c3occ(C(C)(C)C)c3cc12,12,-1,10,0,0
Fc1ccc(-c2cc(C(F)(F)F)nc(NCC3CCCO3)n2)cc1 (stereo unspecified),6,2,42,32*,-1
Nc1nonc1C(=O)NCCNCc1c(OCc2ccccc2F)ccc2ccccc12,1,-9,-45*,11,0
CCN1C(=O)c2ccccc2S(=O)(=O)c2ccc(C(=O)NCc3ccccc3Cl)cc21,-6,-3,-13,11,2
Cc1ccc(S(=O)(=O)c2nc(S(=O)(=O)c3ccc(C)cc3)c(NCCCOC(C)C)s2)cc1,3,5,-3,3,1
COc1ccccc1NS(=O)(=O)c1cccc(NC(=O)Nc2cccc(Cl)c2)c1,-6,-13,-39*,12,2
c1ccc(CCCNc2ncnc3nc[nH]c23)cc1,-2,2,-57*,193*,0
Cc1cccc2cc(C#N)c(SCC#N)nc12,-6,2,9,32*,6
COc1ccc(OC)c(CCNC(=O)Cn2ncc3c([nH]c4ccccc43)c2=O)c1,12,0,4,3,-1
FC(F)(F)c1ccccc1NC(=S)N1CCCCCC1,0,-2,6,-1,0
O=C(CCCn1nnnc1CN1CCOCC1)N1CCC(c2ccccc2F)C1 (stereo unspecified),0,1,10,4,0
COc1ccc(C(=O)NC2CC2)cc1OC1CCN(Cc2ccc(Cl)cc2)CC1,3,-19,-58*,6,1
COc1ccc(/C=N/n2cc(-c3ccc(OC)cc3)nc2N)cc1,0,2,-38*,-1,1
Cc1ccc(-n2ncc3c(NCCCN(C)C)ncnc32)cc1Cl,0,-2,-12,22,1
CN1CCC(=C2c3ccccc3C(O)c3ccccc32)CC1 (stereo unspecified),18,-8,-79*,19,-1
CC1CCN(CCOCCOc2ccccc2Br)CC1,7,-3,-48*,5,1
CC(CC(=O)O)CC(=O)Nc1ccccc1C(=O)O (stereo unspecified),-4,-4,-30*,4,0
COc1ccc(OC)c(CCNC(=O)c2cnn(-c3ccccc3)c2-n2cccc2)c1,-5,-5,-5,17,-1
Cc1c(O)ccc(/C(Cc2ccc3ccccc3n2)=N\O)c1O,3,-6,-31*,21,0
O=C1COc2ccc(-c3cc(-c4ccc(F)cc4)c4c(n3)-c3ccccc3OC4)cc2N1,-3,-5,-13,-1,1
O=C(Nc1ccc(F)c(Cl)c1)Nc1ccc(Cl)cn1,5,-1,5,0,1
CCC(=NCCc1c(C)[nH]c2ccccc12)C1=C(O)CC(c2ccccc2)CC1=O (stereo unspecified),-4,0,25,2,0
CCCCOc1ccc(NC(=O)Cn2nnnc2-c2ccccc2F)cc1,1,3,4,-1,1
Cc1ccc(-c2nnc(SCC(=O)c3ccc(Cl)cc3)n2-c2ccccc2)cc1,8,4,2,5,0
CNc1nc(NCc2ccccc2)c2ccccc2n1,-14,-8,-37*,34*,2
SMILES,TRHR PAM,D1 PAM,D1 antag,D1 ag,TRHR agonist
COc1cc(OC)c(-c2c3cc(O)c(=O)cc-3oc3cc(O)c(O)cc23)cc1OC,152*,32*,71,626*,266*
NC(=O)CN1C(=O)NC2(CCOc3ccccc32)C1=O (stereo unspecified),8,5,-75*,-2,2
Cc1cc(NC(=O)CSc2ccc3nnc(-c4ccccn4)n3n2)no1,1,-11,-32*,3,4
CN(C)CCCOc1ccc2c(c1)Sc1ccccc1CC2=O,6,-6,-60*,79*,-1
CC(=O)N1CCC(N(CCN2CCOCC2)C(=S)Nc2ccc(C)cc2)CC1,-1,-2,-2,1,1
O=C(NCCCN1CCN(c2cccc(Cl)c2)CC1)c1cnn(-c2ccc(F)cc2)c1-n1cccc1,-1,-4,-22,10,-2
CC(NC(=O)Nc1nnc(C(F)(F)F)s1)(C(F)(F)F)C(F)(F)F,3,-8,-29,41*,12
CCN1/C(=C/c2ccc3cc(C)ccc3[n+]2CC)Sc2cc(C)c(C)cc21,29,-3,3,6,13
CCOC(=O)c1c(CSC(=N)N)n(C)c2cc(Br)c(OC(C)=O)cc12,3,-11,6,2,0
Cc1ccc(C)c(NC(=O)N2CCC(CN3CCOCC3)CC2)c1,10,2,37,-1,0
CNC(=O)c1cc(OCC(F)(F)F)ccc1OCC(F)(F)F,1,-2,x,-1,0
COc1ccc(N(CC(=O)Nc2ccc(C)cn2)S(=O)(=O)c2c(C)noc2C)cc1,7,-4,-80*,0,0
Cc1cccc(OCC(=O)N(Cc2ccc(C)o2)C2CCS(=O)(=O)C2)c1 (stereo unspecified),0,-2,-20,3,-1
COc1ccccc1NC(=O)N1CCN(c2cc(-c3ccccc3)nc3ncnn23)CC1,-1,2,-54*,0,-1
O=C(CN1C(=O)CCSc2ccccc21)Nc1ccc(C(F)(F)F)cc1,10,-6,-24,18,-1
COc1ccc(C(=O)Nc2nc(-c3nnn(-c4ccc(C(C)C)cc4)c3C)ns2)cc1,9,7,6,5,1
CC(C)Oc1ccc(CNC(=O)Cn2nc(N3CCN(c4ccccc4)CC3)ccc2=O)cc1,1,-3,11,1,0
N[C@@H](CO)c1nnc([C@H](CC(=O)O)NC(=O)C2CCNCC2)o1,2,1,-1,-5,0
CC(C)CC(=O)NCc1nc2cccnc2n1Cc1ccccc1,14,-6,10,0,0
COC(=O)c1sc(=S)n(-c2cccc(Cl)c2)c1N,-1,-3,-34*,-1,0
Cc1cc(C)cc(NCc2cc(=O)oc3cc(-c4ccccc4)c(O)cc23)c1,3,-2,-4,1,1
CC(=O)c1cccc(NC(=O)CN(C)Cc2ccc(OC(F)F)cc2)c1,-7,-4,-35*,8,-1
O=c1[nH]c2ccccc2nc1/C=C(\O)c1cccs1,6,5,-6,279*,115*
CCC(=O)c1ccc(OCC(=O)OCC(=O)NC2CCCCCCC2)cc1,-1,-4,-39*,11,0
COc1cccc(OCCNC(=O)Nc2cc(F)c(F)cc2Cl)c1,-5,20,-40*,9,-1
